Assay results as given in the supplement of paper PMC6555819.

Each sequence was assayed on RARa:RXR (NR concentration 270 nM, RXRa partner concentration 90 nM) (assay: PBM binding z-score (relative to random genomic background probes); higher = stronger binding; sequences stand for … in GC…GCGATTGACAGCGTAGAATGAAGG).
Outline: (§1)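 For binding z-scores, the reference was random background probes on custom Agilent 4×180K protein-binding microarrays. These arrays were incubated 1 h with ligand-free nuclear receptor dimers in PBS pH 7.4, 2% milk, 0.02% Triton X-100, 1 mM DTT, 0.2 mg/mL BSA and 0.4 mg/ml salmon testes DNA. Fluorescence was scanned after antibody detection of each partner (one per run) and regression-normalized.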
Sequence TTACCAGGGTGAAGGTCGTTGATCCCTCTGTAGA has a PBM binding z-score of 1.86.
In the case of TCATATAGGTAAACTGGTGAAAGTCCGTAAGTTA, the PBM binding z-score is reported as 0.446.
TCTATTAGTTCATTAGGGCAACCGAAACAGCGGA showed a PBM binding z-score of 1.2.
With TCTTGTAGATCAACGGTTAAGAAAGCCGAAGCCT the PBM binding z-score was 0.701.
In the case of TCTAGTTAGTCAAAGGTCACACACTCGAAATGCG, the PBM binding z-score is reported as 6.72.
Work on ATCTCTATGTAACCAAGTTCAGTGAATGCCGAAC yielded a PBM binding z-score of 0.419.
In the case of TGAATGAGGTTATAAGATCACGGAACGTTGCAAA, the PBM binding z-score is reported as 2.09.
In the case of CGTCAAAGTTCGAGGTAACGTAACAGAAAGCAGC, the PBM binding z-score is reported as 1.39.
Work on CAAACTAGGCCAAAGGTCAAAGTCGAGCCAACCA yielded a PBM binding z-score of 6.35.
GCATATAGGTAATAGAAGGTGAAAGTCCGATTGT gave a PBM binding z-score of 0.961.
TCTTGTAGATCAGCAGGTTAAGAAGGCTGGCCAA was tested, and the PBM binding z-score was 0.64.
Work on GCTGCTAGGTCAACTGATCGTCAGCTAAAGCTCG yielded a PBM binding z-score of 2.14.
TTACCAAGGGGAAGGTCGTTGATCCCTCTGTAGA gave a PBM binding z-score of 0.899.
In the case of CTCGAAAGGTTGGTTGAGGTGAGTATACGGATAA, the PBM binding z-score is reported as 1.09.
Work on TCTTGTAGATAAATAGAGGTTAAGAAAGTGCGCT yielded a PBM binding z-score of 1.8.
Work on GCTCGGAGGATAAGGTCAGAGCTTTGTCCGTAGA yielded a PBM binding z-score of 2.62.
In the case of TCATATCGGTAAAGGTGAAAGTCGAACGATATGA, the PBM binding z-score is reported as 1.62.
CGTCCAAGGTCAACGGTCAGTGAAGAGATGACGG gave a PBM binding z-score of 4.66.
GCTATTAGTTGATAGGGCAACCGAATGATTCTCG showed a PBM binding z-score of 0.0949.
In the case of GATACAGGGTCAAGGCCGGAGTACGCGTATTGAT, the PBM binding z-score is reported as 4.01.
In the case of CGAACTAGGTCATTGACACGACAGTGAATAGTAA, the PBM binding z-score is reported as 2.2.
For CCTACTGTGCCAAAGGTCATTGATTCCAATGCTC, the PBM binding z-score was 5.77.
Work on TCTCGGAGTACACGAAAGGTCAGAGCTCGACATC yielded a PBM binding z-score of 4.04.
CCAGACAGGTGAAAGGGAACTCAGTCTGGTACGC showed a PBM binding z-score of 0.13.
ATCTAAAGGTCGTGAGGTGAGTATACAGAAAGGC showed a PBM binding z-score of 4.46.
CCGACTGCGGCAAAGGTTACCATACTCAGTACGA gave a PBM binding z-score of 2.57.
For TCTTGTAGCTCAGCAGGTTAAGAAAGCTGGCCAA, the PBM binding z-score was -0.108.
Sequence CCTACTGGGCGAAAGGTCATTGATTCCAATGCTC has a PBM binding z-score of 5.57.
ATTGAAAGGTCGTGAGGTGAGTATACAGAAAGGC was tested, and the PBM binding z-score was 4.27.
Sequence CTAGACAGGTGAGAAGGTAACTCAGCCTCGATTA has a PBM binding z-score of -0.121.
Work on AGTCAAAGTTCACTAGGTGACGTAAGATTCAGCT yielded a PBM binding z-score of 3.34.
Sequence TCTTGTAGATCAAGCAGGTTAAGCAAGCCTGAGT has a PBM binding z-score of 0.628.
In the case of GCTAGCAGGCCATTTGGTTCACTCAATGACGGGC, the PBM binding z-score is reported as -0.572.
CCTAGCAGGCCAAGCTGGGTCACTCAAGGCTTGA was tested, and the PBM binding z-score was 1.29.
GCAGAGAGGTGAAACGCAGGTAACTCAGGGTGGC gave a PBM binding z-score of 1.48.
TCTTGTAGATTAAGCAGGTTAAGAAAGCCTGAGT was tested, and the PBM binding z-score was 0.419.
With CCTGGTAGGTCAATGGTCAGCTAAAGCAGCTCGC the PBM binding z-score was 2.11.
GCAGACAGGTGAAACGCACGTAACTCAGGGTGGC was tested, and the PBM binding z-score was -0.0418.
TCTAGAAGGCCAGAGGGTCACTCAAGAGGTACGG gave a PBM binding z-score of 2.54.
GGAGACAGGTGAAACGCAGGTAACTCAGGGTGGC gave a PBM binding z-score of 0.137.

Each sequence was assayed on RARa homodimer (NR concentration 270 nM) in the same assay as above.
Outline: as §1
Work on TTACCAGGGTGAAGGTCGTTGATCCCTCTGTAGA yielded a PBM binding z-score of -0.0972.
In the case of TCATATAGGTAAACTGGTGAAAGTCCGTAAGTTA, the PBM binding z-score is reported as 1.61.
Work on TCTATTAGTTCATTAGGGCAACCGAAACAGCGGA yielded a PBM binding z-score of 1.45.
In the case of TCTTGTAGATCAACGGTTAAGAAAGCCGAAGCCT, the PBM binding z-score is reported as 0.15.
For TCTAGTTAGTCAAAGGTCACACACTCGAAATGCG, the PBM binding z-score was 3.05.
In the case of ATCTCTATGTAACCAAGTTCAGTGAATGCCGAAC, the PBM binding z-score is reported as 0.407.
Sequence TGAATGAGGTTATAAGATCACGGAACGTTGCAAA has a PBM binding z-score of 0.409.
CGTCAAAGTTCGAGGTAACGTAACAGAAAGCAGC was tested, and the PBM binding z-score was 0.233.
Sequence CAAACTAGGCCAAAGGTCAAAGTCGAGCCAACCA has a PBM binding z-score of 0.602.
Sequence GCATATAGGTAATAGAAGGTGAAAGTCCGATTGT has a PBM binding z-score of 0.689.
In the case of TCTTGTAGATCAGCAGGTTAAGAAGGCTGGCCAA, the PBM binding z-score is reported as -0.641.
Work on GCTGCTAGGTCAACTGATCGTCAGCTAAAGCTCG yielded a PBM binding z-score of -0.582.
Sequence TTACCAAGGGGAAGGTCGTTGATCCCTCTGTAGA has a PBM binding z-score of -0.541.
CTCGAAAGGTTGGTTGAGGTGAGTATACGGATAA gave a PBM binding z-score of 0.368.
In the case of TCTTGTAGATAAATAGAGGTTAAGAAAGTGCGCT, the PBM binding z-score is reported as 1.33.
For GCTCGGAGGATAAGGTCAGAGCTTTGTCCGTAGA, the PBM binding z-score was -0.904.
For TCATATCGGTAAAGGTGAAAGTCGAACGATATGA, the PBM binding z-score was 0.00667.
CGTCCAAGGTCAACGGTCAGTGAAGAGATGACGG gave a PBM binding z-score of 0.466.
With GCTATTAGTTGATAGGGCAACCGAATGATTCTCG the PBM binding z-score was 0.352.
GATACAGGGTCAAGGCCGGAGTACGCGTATTGAT was tested, and the PBM binding z-score was 0.567.
CGAACTAGGTCATTGACACGACAGTGAATAGTAA showed a PBM binding z-score of 0.177.
In the case of CCTACTGTGCCAAAGGTCATTGATTCCAATGCTC, the PBM binding z-score is reported as 2.56.
TCTCGGAGTACACGAAAGGTCAGAGCTCGACATC was tested, and the PBM binding z-score was -0.148.
Sequence CCAGACAGGTGAAAGGGAACTCAGTCTGGTACGC has a PBM binding z-score of 0.262.
ATCTAAAGGTCGTGAGGTGAGTATACAGAAAGGC gave a PBM binding z-score of 1.13.
CCGACTGCGGCAAAGGTTACCATACTCAGTACGA gave a PBM binding z-score of 0.118.
TCTTGTAGCTCAGCAGGTTAAGAAAGCTGGCCAA gave a PBM binding z-score of -1.11.
CCTACTGGGCGAAAGGTCATTGATTCCAATGCTC gave a PBM binding z-score of 0.869.
ATTGAAAGGTCGTGAGGTGAGTATACAGAAAGGC showed a PBM binding z-score of 1.15.
Work on CTAGACAGGTGAGAAGGTAACTCAGCCTCGATTA yielded a PBM binding z-score of -0.138.
In the case of AGTCAAAGTTCACTAGGTGACGTAAGATTCAGCT, the PBM binding z-score is reported as 1.67.
With TCTTGTAGATCAAGCAGGTTAAGCAAGCCTGAGT the PBM binding z-score was -0.655.
Sequence GCTAGCAGGCCATTTGGTTCACTCAATGACGGGC has a PBM binding z-score of -0.886.
For CCTAGCAGGCCAAGCTGGGTCACTCAAGGCTTGA, the PBM binding z-score was -0.984.
GCAGAGAGGTGAAACGCAGGTAACTCAGGGTGGC showed a PBM binding z-score of -0.435.
For TCTTGTAGATTAAGCAGGTTAAGAAAGCCTGAGT, the PBM binding z-score was 0.0226.
With CCTGGTAGGTCAATGGTCAGCTAAAGCAGCTCGC the PBM binding z-score was 1.12.
GCAGACAGGTGAAACGCACGTAACTCAGGGTGGC was tested, and the PBM binding z-score was -0.719.
For TCTAGAAGGCCAGAGGGTCACTCAAGAGGTACGG, the PBM binding z-score was 0.19.
GGAGACAGGTGAAACGCAGGTAACTCAGGGTGGC showed a PBM binding z-score of -0.68.
